S16 F2sN tox – Cell viability qHTS assay in S16 Pmp22-F2sN cells; AID 1508642, 2021; Potency, µM (highest dose often 57.5 µM), for inactives: at the highest dose activity change, negative = cytotoxicity, hits mostly cytotoxic; S16 Pmp22-F2sN Schwann cells viability, CellTiter-Glo, 24 h; hit rate 0.48% among 43,000; note: nearly all actives have a fitted effect of over 65% in size
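S16 Schwann cells carrying the Pmp22-F2sN reporter, seeded in 1536-well format, were exposed to library compounds for 24 h at 37C. Viability was read as CellTiter-Glo luminescence after 15 min at room temperature.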
pS6 MEF inh – Acumen qHTS Assay for Inhibitors of the mTORC1 Signaling Pathway in MEF (Tsc2-/-, p53-/-) Cells: Sytravon; Potency, µM (series often up to 38.3 µM), without a hit: top-dose activity change, negative = inhibition, most hits filed as inhibitors; hit rate 0.78% among 44,000; AID 493208, 2011; Tsc2-/- p53-/- MEF, phospho-rpS6 immunofluorescence/PI, 24 h;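 note: plate controls were DMSO for no effect and rapamycin for full effect; nearly all actives have a fitted effect of over 50% in size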
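Cell-based qHTS: Tsc2-/- p53-/- MEF, 24 h cpd, 37 °C; fix/perm, anti-phospho-S6 Alexa-488 + PI; Acumen 488 nm scan; pS6/PI ratio, % positive cells; rapamycin 7.5 nM = inhibition ref; PI count = viability.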
p53null 39C tox – qHTS Screen for Compounds that Selectively Target Cancer Cells with p53 Mutations: Cytotoxicity of p53 Null Cells at the Nonpermissive Temperature. hit rate 0.97% among 55,000. Potency, µM (highest dose often 46.1 µM), without a hit: top-dose activity, negative = cell killing, actives largely listed as cytotoxic. H1299 p53-null (neo) cells, 39C, ATPlite viability, 24 h. AID 904, 2007;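 note: 0% = DMSO only and -100% = full killing by 100 µM tamoxifen; nearly all actives have a fitted effect of over 50% in size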
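Following overnight plating at 37C (600 cells/well), H1299-neo or H1299-p53A138V cells are dosed up to 46 uM. Incubation lasts 24 hr at 39C before ATP detection.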
PMP22 txn – Cell-based coincidence reporter assay to measure PMP22 gene transcription in S16 Pmp22-F2sN cells - Primary screen; S16 Pmp22-F2sN Schwann cells (luciferase reporters placed in the Pmp22 gene), FLuc/NLuc coincidence luminescence, 24 h; hit rate 2% among 43,000; AID 1508649, 2021; Potency, µM (series often up to 57.5 µM), for the others: at the top dose activity change, negative = inhibition, actives largely listed as inhibitors; active = clear falling dose curves in both reporters; inconclusive = both reporters move, but less clearly or upward; inactive = either reporter flat; the % is the NLuc reporter signal
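Transcriptional readout in edited S16(c9) cells: two luciferases reported from the Pmp22 locus, measured in turn after 24 h compound incubation.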
p53null 32C kill – qHTS Screen for Compounds that Selectively Target Cancer Cells with p53 Mutations: Cytotoxicity of p53 Null Cells at the Permissive Temperature | H1299-neo p53 null cells, ATP luminescence, 24 h, 32C | Potency, µM (top dose mostly 46.1 µM), without a hit: at the top dose activity change, negative = cytotoxicity, hits mostly cytotoxic | hit rate 0.62% among 55,000 | AID 903, 2007;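 note: 0% = DMSO only and -100% = full killing by 100 µM tamoxifen; nearly all actives have a fitted effect of over 55% in size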
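H1299-neo (p53 null) cells, 600/well, treated 24 h at 32C with compound up to 46 uM; ATPlite luminescence viability, normalized to DMSO and 100 uM tamoxifen; AC50 by Hill fit.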
Numbers without * were called inactive; ? = inconclusive; . = no result shown; [ ] = dose if it differs, or a comment. A selection: hits, their analogues and other compounds. The true share with any hit is near 3.2%. Unless noted, calls come from the whole dose curve; as a rule, active = well fitted curve in the direction sought with a large enough effect; inconclusive = small, poorly fitted or top-dose-only effect, or another doubt; inactive = no such curve, though single readings can be large; an effect the other way counts as inactive or inconclusive. Unless noted, % is set by controls: 0 for no effect and ±100 for the full control effect; potency is the fitted concentration of half-maximal effect.

SMILES | S16 F2sN tox | pS6 MEF inh | p53null 39C tox | PMP22 txn | p53null 32C kill
CCS(=O)(=O)c1ncc(Cl)c(C(=O)N(Cc2ccccc2)c2ccc(OC)cc2)n1 | 4.5µM* | 2.6µM* | ? | 2.2µM* | ?
CCN(CC)CCNC(=O)Nc1ccc2c(c1)N(Cc1ccccc1)C(=O)c1ccccc1S2 | ? | ? | 18µM* | ? | 13%
Cc1cc(C)c(NS(=O)(=O)c2ccc(-c3cnc(C4CC4)o3)cc2)c(C)c1 | 0.79µM* | ? | ? | ? | 47%
CC(=O)c1ccc(S(=O)(=O)Nc2cccc(-c3ccc(N4CCCCC4)nn3)c2)cc1 | . | 3% | 7.9µM* | . | 10µM*
CN1CCN(C2(CNC(=O)c3ccc(C(C)(C)C)cc3)CCCCC2)CC1 | ? | 16µM* | -17% | ? | -2%
Cc1ccc(Nc2nc3nonc3nc2Nc2cccc(C(F)(F)F)c2)cc1Cl | 11µM* | ? | ? | 7.6µM* | -23%
CCOC(=O)c1ccc(Nc2nc3nonc3nc2Nc2cccc(C)c2C)cc1 | ? | -20% | ? | 11µM* | 6%
O=C(NCCCN1CCN(c2cccc(Cl)c2)CC1)c1cnn(-c2ccc(F)cc2)c1-n1cccc1 | -18% | ? | 22µM* | ? | 13%
COc1ccc(Cn2c(=O)n(-c3ccc(OC)cc3)c(=O)c3c2c2cc(OC)ccc2n3C)cc1 | 3% | 0% | 8% | -36% | 7%
O=C(NCCSc1c(-c2ccc(Cl)cc2)[nH]c2ccccc12)c1ccc(S(=O)(=O)N2CCOCC2)cc1 | ? | -12% | 18% | -11% | 15%
COc1ccc(C(=O)Nc2cc(=O)n(C)c(=O)n2C)cc1OC | . | . | 1% | . | -5%
Cc1ccc(C)c(Nc2nn3c(=O)c4ccc(C(=O)NCCC5=CCCCC5)cc4nc3s2)c1 | 2% | -5% | -26% | ? | -16%
CCOC(=O)c1oc2ccc(S(=O)(=O)n3nc(-c4cc(OCC)c(OCC)c(OCC)c4)cc3N)cc2c1C | 0% | -2% | 25% | 7% | 1%
Cc1ccc(-c2nc3scc(CCNS(=O)(=O)c4ccc(F)c(C)c4)n3n2)cc1 | -2% | 0% | 20% | -10% | 1%
COc1cc(C(=O)n2nc(C)c(Sc3ccc(Cl)cc3)c2C)cc(OC)c1OC | 13% | 10µM* | ? | -4% | 7%
Cc1cccc(N2CCN(C(=O)c3cccc(-n4c(C)nc5cccnc54)c3)CC2C)c1 (stereo not given) | -20% | 0% | 13% | ? | -1%
COc1ccccc1CNC(=O)c1ccc2c(c1)CCN2S(=O)(=O)c1ccccc1 | ? | ? | -18% | -8% | 1%
COc1ccc(S(=O)(=O)Nc2cccc(-c3ccc(N4CCC(C)CC4)nn3)c2)cc1OC | . | -6% | 7.9µM* | . | 3.2µM*
CN1CCc2c(sc3c2C(=O)NC(c2ccc(C(C)(C)C)cc2)N3)C1 (stereo not given) | 14µM* | -16% | 20% | ? | -4%
CCN(CC)S(=O)(=O)c1ccc2c(c1)N(CC(=O)N1CCN(c3ccc(F)cc3)CC1)C(=O)CO2 | -2% | -9% | 14% | -8% | 14%
N#C/C(=C/c1ccc(Cl)cc1Cl)c1nc2ccccc2c(=O)[nH]1 | -1% | 8% | 13% | -10% | 6%
COc1ccccc1Nc1c2c(nc3ccc(NC(=O)c4cccc(OC)c4OC)cc13)CCCC2 | ? | 16µM* | 14% | ? | -22%
Cc1cc(-c2nc3ncccc3o2)ccc1N | . | . | ? | . | 11µM*
COc1ccc(NC(=O)c2oc3ccc4c(c3c2C)C(=O)CC(C)(C)O4)cc1OC | 6% | 1% | 3.2µM* | ? | 13µM*
O=C(CCl)Nc1cccc(S(=O)(=O)N2CCCCCC2)c1 | . | . | 3%[1.84 µM] | . | .
SMILES | S16 F2sN tox | pS6 MEF inh | p53null 39C tox | PMP22 txn | p53null 32C kill
CCc1cccc(-n2nnc(-c3nsc(NC(=O)c4cccs4)n3)c2C)c1 | -6% | 1% | 10µM* | 2% | -5%
CCC(=O)NCCc1nc2cc(NC(=O)c3cccc(Br)c3)ccc2n1C | -15% | -11% | 10µM* | 1% | 13µM*
CCOc1ccc(N(CC)C(=O)c2cc3c(s2)-c2ccc(Cl)cc2SC3)cc1 | 11% | -8% | 10µM* | ? | -5%
COC(=O)c1ccccc1NC(=O)c1oc2ccc3c(c2c1C)C(=O)CC(C)(C)O3 | 12% | 1% | 4% | -18% | -6%
CN(C)S(=O)(=O)c1cc(NC(=O)COC(=O)Cc2cccc3ccccc23)ccc1Cl | . | . | 15%[1.84 µM] | . | .
COc1ccc(-c2ccc(CCC(=O)O)n2-c2ccccc2O)cc1 | 4% | 13µM* | -27% | -54% | -10%
CCCCc1ccc(C(=O)c2c(N)c(C(=O)Nc3cccc(OC)c3)c3ccccn23)cc1 | 5% | -1% | -11% | -23% | 0%
CSc1ccc(CCNC(=O)CN2C(=O)c3cccnc3Oc3ccc(C)cc32)cc1 | 3% | 4% | -13% | ? | -7%
COc1ccc(N2CCN(CCCNC(=O)c3ccc4nc(CCc5ccccc5)oc4c3)CC2)cc1 | -28% | -18% | -20% | ? | -18%
COC(=O)c1ccccc1NC(=O)C1CCCN(c2nnc(C)c3c(C)n(-c4ccccc4)nc23)C1 (stereo not given) | 12% | -6% | 21% | -1% | 2%
CCc1ccccc1N(CC)C(=O)c1cc2c(s1)-c1ccccc1SC2 | -4% | -5% | 13µM* | ? | -1%
COC(=O)c1c(SCC(=O)Nc2ccccc2OC)[nH]c2ccccc2c1=O | ? | 6% | 7.9µM* | ? | ?
CCCCNC(=O)C1CCN(Cc2nc(-c3ccc(OC)c(OC)c3)oc2C)CC1 | 19% | -24% | -22% | -5% | 1%
Cc1ccc2ncc(C(=O)Nc3ccc(F)cc3F)c(=O)n2c1 | 14% | 2% | 1% | 3% | 7%
Cc1cccc(-n2ncc3c(NC4CCCC4)ncnc32)c1 | 7% | -1% | 36% | ? | 13µM*
Cc1ccc(-c2nc3nc(C)cc(N4CCN(c5cccc(C)c5)C(C)C4)n3n2)cc1 (stereo not given) | 2% | 3% | 20µM* | 7% | 2%
Cc1oc(-c2cccc(Cl)c2)nc1CN1CCC(C(=O)NCCCN2CCN(c3ccc(F)cc3)CC2)CC1 | 10µM* | 0% | 0% | 9.6µM* | 0%
COc1ccccc1Nc1c2c(nc3ccc(NC(=O)c4ccc(OC)c(OC)c4)cc13)CCCC2 | ? | ? | 22µM* | ? | ?
